Myeloid diff 2: promotes myeloid progenitor differentiation; 360,000 tested, 1% active; ER-HoxA9 myeloid progenitors, lysozyme-GFP differentiation, flow cytometry; calls only at 10 µM;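 active = normalized GFP-positive differentiation at or above the plate's own cutoff, the solvent-only control mean plus 3 SD; inconclusive = no clear call, values can overlap the other calls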;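 also: cells exposed to compound for four days before flow analysis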
CRFBP-R2 agonist: agonists of human CRF-binding protein/CRF-R2 receptor complex; HEK293 CRF-R2/CRF-BP, calcium dye fluorescence (FLIPR); percent of saturating CRF peptide response; activation, % at 13.2 µM; 350,000 tested, 0.46% active; AID 588473;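 active = activation of at least 50%, plus an integration ratio under a set limit after plate pattern correction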
IDE cell inh: inhibitors of human insulin-degrading enzyme in cells | HEK cells, FAbetaB cleavage, fluorescence polarization | inhibition, % at 5.59 µM | P14735 | 320,000 tested, 0.41% active;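 active = percent inhibition above the average of all tested compounds plus 3 SD, set per screening campaign, cut at about 16% in these data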;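 also: IDE supplied by intact live HEK cells; FP after avidin binding of uncleaved biotin substrate so inhibition keeps polarization high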
Target sequence (P14735 whole entry, looked up): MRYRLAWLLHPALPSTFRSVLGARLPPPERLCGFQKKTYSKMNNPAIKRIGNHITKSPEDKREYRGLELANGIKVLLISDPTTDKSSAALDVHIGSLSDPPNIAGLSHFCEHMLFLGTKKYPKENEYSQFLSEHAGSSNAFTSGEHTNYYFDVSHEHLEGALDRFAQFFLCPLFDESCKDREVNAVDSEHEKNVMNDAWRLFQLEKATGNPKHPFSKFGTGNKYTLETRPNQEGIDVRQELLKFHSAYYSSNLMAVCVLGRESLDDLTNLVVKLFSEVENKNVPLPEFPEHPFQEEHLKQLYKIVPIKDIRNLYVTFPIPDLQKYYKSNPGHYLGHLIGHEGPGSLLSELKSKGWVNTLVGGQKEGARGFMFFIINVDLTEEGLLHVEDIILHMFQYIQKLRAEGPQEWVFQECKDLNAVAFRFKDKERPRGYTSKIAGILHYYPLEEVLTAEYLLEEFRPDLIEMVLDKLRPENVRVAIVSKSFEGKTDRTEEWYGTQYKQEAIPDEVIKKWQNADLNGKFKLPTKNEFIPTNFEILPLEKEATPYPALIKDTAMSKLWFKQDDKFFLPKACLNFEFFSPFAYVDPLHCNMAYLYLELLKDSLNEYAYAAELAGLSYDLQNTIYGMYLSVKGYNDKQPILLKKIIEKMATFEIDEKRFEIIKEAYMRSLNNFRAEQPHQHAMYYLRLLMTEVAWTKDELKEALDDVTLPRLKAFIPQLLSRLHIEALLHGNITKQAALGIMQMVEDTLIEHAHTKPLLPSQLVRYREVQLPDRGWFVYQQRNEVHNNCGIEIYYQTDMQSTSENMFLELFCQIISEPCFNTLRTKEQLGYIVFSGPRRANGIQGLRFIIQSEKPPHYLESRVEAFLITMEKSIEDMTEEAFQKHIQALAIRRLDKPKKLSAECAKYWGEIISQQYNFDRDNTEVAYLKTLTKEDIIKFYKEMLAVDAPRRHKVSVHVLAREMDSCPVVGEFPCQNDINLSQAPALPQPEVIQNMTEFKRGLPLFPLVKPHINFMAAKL
TPT1 inhibitor: C. albicans TPT1 enzyme inhibition; recombinant caTPT1, FP RNA substrate dephosphorylation; inhibition, % at 5 µM; 300,000 tested, 0.81% active; AID 1962;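 active = inhibition above the mean of all tested compounds plus 3 SD, set per screening campaign, cut at about 24% in these data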
IDE cell activ: boosts human insulin-degrading enzyme activity in HEK cells; FAbeta-B cleavage, fluorescence polarization; 0% vehicle, 100% cell-free pure enzyme wells; activation, % at 5.96 µM; 340,000 tested, 0.073% active; AID 493087;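 active = activation above the mean of all tested compounds plus 3 SD, set per screening campaign, cut at about 17% in these data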
CRFR2-BP antag: antagonists of CRF-binding protein/CRF-R2 receptor complex; HEK293 CRF-R2/CRF-BP, CRF-induced calcium fluorescence; 350,000 tested, 0.59% active; inhibition, % at 11.8 µM;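 active = inhibition of the ligand-induced calcium signal above about 50% at the single tested concentration, limit read from the data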
TPT1 inh confirm: confirmation of Candida albicans TPT1 inhibitors | 2,400 tested, 74% active | recombinant caTPT1, fluorescence polarization, RNase T1 coupled | inhibition, % at 5 µM | shares compounds with TPT1 inhibitor | AID 2149;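 active = inhibition above the primary screen limit, the mean inhibition of all tested compounds plus 3 SD, cut at about 25% in these data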
RNase T1 counter: blocks Aspergillus oryzae RNase T1, a TPT1 counter-screen; shares compounds with TPT1 inhibitor; RNase T1 cleavage, fluorescence polarization, 1536-well; inhibition, % at 5 µM; 2,400 tested, 83% active; AID 2153;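 active = inhibition above the solvent-only control well mean plus 3 SD, limit set per screening run, cut at about 23% in these data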;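 also: inhibitors block cleavage so intact labeled substrate keeps polarization high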
Numbers stand for hits; . = inactive; ? = inconclusive; / = no result given; + = active, no number. Shown are actives, neighbours in structure and some others; about 2.6% of the full set was active somewhere.

SMILES	Myeloid diff 2	CRFBP-R2 agonist	IDE cell inh	TPT1 inhibitor	IDE cell activ	CRFR2-BP antag	TPT1 inh confirm	RNase T1 counter
CN(C)c1ccc(-c2sc(Nc3ccccc3)n[n+]2-c2ccc(F)cc2)cc1	.	.	.	35.5	.	.	93.2	97.5
CN(C)C(=O)c1ccc(NC(=O)c2cccc(S(=O)(=O)N3CCCc4ccccc43)c2)cc1	.	.	.	.	.	.	/	/
CCOc1cc(/C=C2/C(=O)NN(c3cccc(Cl)c3)C2=O)ccc1O	.	.	.	43	.	.	66	84
Cc1ccc(/C=C/C(=O)Nc2cc(S(N)(=O)=O)ccc2O)cc1	.	.	.	.	.	.	/	/
O=c1c(O)c(-c2cccs2)oc2ccccc12	.	107.7	.	24.6	.	.	24.8	36.3
CC(C)(C)c1csc(NC(=O)Cc2cccs2)n1	.	.	.	99	.	.	.	.
COc1ccc(OC)c(/C=C2/Sc3ccccc3C2=O)c1	.	197	.	111	.	.	101	102
Cc1cccc(C)c1NC(=O)CNC(=O)c1ccc2ccccc2n1	.	.	.	/	.	.	/	/
CC1=Nc2ccccc2/C1=C/c1nc(-c2ccc(C)s2)oc1O	.	.	.	166	.	.	179	170
C=CCNC(=O)C1CCC(CNc2nc(=S)[nH]c3ccccc23)CC1 (stereo not given)	.	.	.	.	.	.	/	/
O=C(CCC(=O)N1CCOc2ccc(Cl)cc21)N1CCN(c2ccccn2)CC1	.	.	.	.	.	.	/	/
CCCCC[C@H]1CCCCC[C@H](O)C[C@H](O)[C@@H](O)/C=C/C(=O)O1	.	/	/	/	/	/	/	/
C=CCn1c(=O)/c(=C2/Sc3ccccc3N2CC)s/c1=C1/C(=O)NN=C1C	/	/	.	43.8	/	/	48.2	59.5
COc1cc(/C=C2/C(=N)N3C(=NC2=O)SN=C3S(C)(=O)=O)ccc1OS(=O)(=O)c1ccccc1	/	/	.	27.9	/	/	.	23.2
CCN1C(=O)C(O)(C2COC(C)(C)CC2=O)c2ccccc21 (stereo not given)	.	.	.	.	.	.	/	/
O=C(CCN1CCCCCC1)Nc1ccccc1F	.	.	.	.	.	.	/	/
CCSc1ncc(/C=N/Nc2ccc([N+](=O)[O-])cc2)n1C	.	.	.	56	.	.	57	66
CN(/N=C/c1cc(Cl)cc(Cl)c1O)c1c(Cl)cccc1[N+](=O)[O-]	.	.	.	.	.	.	/	/
CN(C(=O)COC(=O)c1ccc([N+](=O)[O-])cc1N)c1ccccc1	.	.	.	84	.	.	75	82
N#Cc1ccccc1Cn1cc(/C=N/Nc2ccc([N+](=O)[O-])cn2)c2ccccc21	+	.	.	37	.	.	82	89
CNC(=O)c1c(NC(=O)c2ccc(S(=O)(=O)N3CCCCC3)cc2)sc2c1CCN(C(C)C)C2	?	.	.	29	.	.	30	39
COc1ccc(-c2nc(/C=C3\C(C)=Nc4ccccc43)c(O)o2)cc1	.	.	.	95	.	.	106	112
Cc1ccc(NC(=O)C(C)N2C(=O)c3ccccc3C2=O)cc1S(=O)(=O)N1CCOCC1 (stereo not given)	.	.	/	/	.	.	/	/
CC1Sc2ccc(C(=O)N(CCc3ccccc3)Cc3ccccc3)cc2NC1=O (stereo not given)	.	.	/	/	/	.	/	/
NNC(=O)c1ccc(S(=O)(=O)N2CCc3ccccc32)cc1	.	.	.	.	.	.	/	/
SMILES	Myeloid diff 2	CRFBP-R2 agonist	IDE cell inh	TPT1 inhibitor	IDE cell activ	CRFR2-BP antag	TPT1 inh confirm	RNase T1 counter
Nc1c(C(=O)c2ccccc2)sc2nsc(SCCN3CCCC3)c12	+	102	.	48	.	.	47	56
CN1/C(=C\C=N\NC(=O)c2cccnc2)C(C)(C)c2ccccc21	.	.	.	.	.	.	/	/
N#C/C(=C\c1ccc(O)c(O)c1)C(=O)Nc1cccc2ncccc12	.	.	.	24	.	.	.	27
CN1CCN(S(=O)(=O)c2ccc(NC(=S)NC(=O)C(C)(C)C)cc2)CC1	.	.	.	.	.	.	/	/
Cc1cc(CNC[C@H]2O[C@@H](n3ccc(=O)[nH]c3=O)[C@H](O)[C@@H]2O)no1	.	/	/	/	/	/	/	/
Cc1cccc(N2CCN(C(=O)c3ccc4c(c3)NC(=O)C(CSCc3cccc(F)c3)N4)CC2C)c1 (stereo not given)	+	.	.	98	.	.	99	110
